Screening results: PubChem, several laboratories
NALP3 yeast inh: NALP3 inflammasome inhibitors in reconstituted yeast, primary screen, luminescence, uHTS; AID 2825, 2010; inhibition, % at 10 µM; actives 0.39% (n = 330,000); Yeast reconstituted NLRP3/ASC/caspase-1, beta-gal luminescence, 24 h;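 active = inhibition of 50% or more; inactive = inhibition below 50%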;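 also: plate controls were induced DMSO wells for no effect and uninduced yeast grown without galactose for full effect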
tim23-1 inh: growth inhibitors of tim23-1 mutant yeast, primary screen, luminescence, uHTS; S. cerevisiae tim23-1 growth, BacTiter-Glo luminescence, 24 h; inhibition, % at 20 µM; actives 1.3% (n = 330,000);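 active = growth inhibition of the mutant yeast at or above 50%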;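 also: temperature-sensitive mutant grown at 25 °C; plate controls were DMSO-treated mutant yeast for no effect and medium wells lacking yeast for full effect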
tim10-1 inh: growth inhibitors of tim10-1 mutant yeast, primary screen, luminescence, uHTS; S. cerevisiae tim10-1 ts strain growth, BacTiter-Glo, 24 h; actives 2.2% (n = 330,000); inhibition, % at 20 µM;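 active = inhibition of at least 40%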;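 also: mutant grown at 25 °C; 0% = DMSO wells with yeast and 100% = wells holding no yeast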
CR mimetic SO: reduction of superoxide in aged yeast, primary screen, HTS; S. cerevisiae aged cells, superoxide DHE fluorescence; stronger effect = lower value; superoxide response (% of plate mean), % at 10 µM; actives 0.18% (n = 330,000);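 active = superoxide response under a set limit, about three screen SD below normal, cut at about 65% in these data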;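 also: yeast aged for seven days with compound at 30 °C before DHE staining; 100% = average MFI of all compound-treated wells on the plate with controls excluded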
TIM10 inh: growth inhibitors of isogenic TIM10 control yeast, primary screen, counter-screen for tim10-1 yeast inhibitor project, luminescence, uHTS | S. cerevisiae TIM10 strain growth, BacTiter-Glo luminescence, 24 h | actives 1.4% (n = 330,000) | inhibition, % at 10 µM;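 active = inhibition of 40% or more at the single tested concentration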;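 also: wild-type TIM10 isogenic control strain grown at permissive 25 °C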
NALP3 confirm: NALP3 inhibitors retested in yeast, confirmation, luminescence, single concentration; shares compounds with NALP3 yeast inh; yeast expressing human NALP3; inhibition, % at 10 µM; actives 81% (n = 1,300); in the data active = inhibition above about 48%
Casp1 ASC ctr: CASP1-PYCARD signaling inhibition in yeast, confirmatory test, counterassay for NLRP3 inhibitor program, one-dose; shares compounds with NALP3 yeast inh; yeast expressing Caspase-1-ASC, luminescence counter screen; inhibition, % at 10 µM; actives 66% (n = 1,000); AID 488784, 2010
NALP3 yeast rt: NALP3 inhibitors in yeast, repeat test, confirmation, luminescence, single concentration, retest; actives 53% (n = 1,000); yeast expressing human NALP3, luminescence read-out; inhibition, % at 10 µM; shares compounds with NALP3 yeast inh
tim10-1 conf: growth inhibitors of tim10-1 mutant yeast, confirmation, single concentration, luminescence, S. cerevisiae | shares compounds with tim10-1 inh | S. cerevisiae tim10-1 ts strain growth, BacTiter-Glo, 24 h | inhibition, % at 20 µM | actives 56% (n = 7,400) | AID 463213, 2010;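 active = inhibition of yeast growth at or above a set limit in either of two repeat tests at 20 µM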;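 also: tim10-1 mutant grown at permissive 25 °C to find synthetic lethal compounds; 0% = DMSO yeast wells and 100% = medium wells without yeast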
TIM10 conf: growth inhibitors of wild-type TIM10 yeast, confirmation, counter-screen for tim10-1 synthetic lethality project, single concentration, luminescence, S. cerevisiae; shares compounds with TIM10 inh; S. cerevisiae tim10 strain growth, BacTiter-Glo luminescence, 24 h; inhibition, % at 10 µM; actives 63% (n = 4,600);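 active = inhibition of yeast growth at or above a set limit in either of two replicates at 10 µM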;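 also: this counterscreen used the strain with wild-type TIM10; 0% = yeast with DMSO and 100% = medium wells lacking yeast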
tim23-1 confirm: tim23-1 mutant yeast growth inhibitors, confirmation, luminescence, single concentration; actives 83% (n = 4,400); S. cerevisiae tim23-1 growth, BacTiter-Glo luminescence, 24 h; shares compounds with tim23-1 inh; inhibition, % at 20 µM;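 active = inhibition above about 39% in either of two replicate wells at 20 µM, limit read from the data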;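 also: temperature-sensitive tim23-1 mutant grown at 25 °C; 0% = DMSO wells with yeast and 100% = medium wells without yeast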
Active calls of the source: *; . = no result shown. Hits are enriched below; roughly 3.8% of the tested compounds scored in any of these assays. Rule as the data show it, unless noted: active = inhibition above about 50%; inactive = the rest.

SMILES | NALP3 yeast inh | tim23-1 inh | tim10-1 inh | CR mimetic SO | TIM10 inh | NALP3 confirm | Casp1 ASC ctr | NALP3 yeast rt | TIM10 conf | others
NC(=S)N/N=C/c1ccc(C23CC4CC(CC(C4)C2)C3)cc1 | 64* | 75* | -24 | 121 | -7 | 34 | . | . | . | tim23-1 confirm=68*
COc1cccc(-c2nc(CS(=O)CC(=O)NC3CCCCC3)c(C)o2)c1 (stereo unspecified) | 10 | 7 | 13 | 131 | 4 | . | . | . | .
CCOc1ccc(N/C=C/C(=O)c2ccccc2)c([N+](=O)[O-])c1 | 59* | 57* | 38 | 97 | 70* | -27 | . | . | -1 | tim23-1 confirm=77*
COc1cccc2c1C(=O)c1c(O)c3c(c(O)c1C2=O)C[C@@](O)(C(=O)CO)C[C@@H]3O[C@H]1C[C@H](N)[C@H](O)[C@H](C)O1 | 65* | 52* | 11 | 127 | -6 | 69* | 75* | 66* | . | tim23-1 confirm=44*
CCCCCCCCCCCCCCCC[N+](C)(C)CC | 65* | 22 | 79* | 74 | 25 | 64* | 62* | 68* | . | tim10-1 conf=-102
Cn1cccc1-c1nc2ccccc2n1Cc1ccccc1 | -108 | 20 | 39 | 104 | 30 | -15 | . | . | .
COc1ccc(CNC(=O)c2c(C)oc3c2C(=O)c2ccccc2C3=O)cc1 | 69* | 89* | 83* | 128 | 57* | 71* | 5 | 43 | 68* | tim10-1 conf=74*;tim23-1 confirm=86*
O=C(CNC(=O)c1ccccc1)N=Nc1c(O)[nH]c2ccc(Br)cc12 | 22 | -11 | 2 | 89 | -7 | . | . | . | .
Cc1cc(C(=O)O/N=C(\N)c2ccncc2)ccc1[N+](=O)[O-] | -51 | 11 | 13 | 106 | 4 | . | . | . | .
CSCC[C@H](NC(=O)C1CCN(S(=O)(=O)c2ccc(C)cc2C)CC1)c1nc2ccccc2[nH]1 | 9 | -3 | -12 | 97 | -14 | . | . | . | .
N#C/C(=C\c1ccc([N+](=O)[O-])cc1)c1ccccn1 | 55* | 65* | 46* | 71 | 52* | 56* | 39 | 49 | 57* | tim10-1 conf=60*;tim23-1 confirm=58*
Clc1ccccc1Cn1nnc2c(Nc3ccccc3)ncnc21 | 62* | 30 | 10 | 95 | 10 | 74* | 55* | 57* | .
Cc1ccc(Cc2nc(-c3ccccn3)no2)cc1 | 26 | 2 | 3 | 103 | -30 | . | . | . | .
O=C(N/N=C/C(Cl)=C\c1ccccc1)c1cccs1 | 60* | 64* | -27 | 104 | 25 | 69* | . | . | . | tim23-1 confirm=64*
CCOC(=O)CCCCCC(=O)Nc1ccc2c(c1)C(=O)N([C@H](C)CO)C[C@@H](C)[C@H](CN(C)S(=O)(=O)c1cn(C)cn1)O2 | 7 | -9 | -4 | 82 | 2 | . | . | . | .
CCOc1ccccc1NC(=O)CCSc1nc2n[nH]c(C)c2c(=N)n1-c1ccccc1Cl | -5 | 1 | 21 | 105 | 22 | . | . | . | .
Cc1[nH]n(-c2ccccc2)c(=O)c1C(C[N+](=O)[O-])c1ccccc1Cl (stereo unspecified) | 27 | 74* | 61* | 110 | 44* | . | . | . | 56* | tim10-1 conf=59*;tim23-1 confirm=75*
O=C(NNC(=O)c1ccc([N+](=O)[O-])cc1)c1ccc(Br)cc1 | 27 | 12 | -5 | 103 | 12 | . | . | . | .
Cc1sc2nc(C3CC3)nc(SCC(=O)N3CCc4ccccc4C3)c2c1C | 0 | 29 | 38 | 82 | 23 | . | . | . | .
O=C(NC(=S)Nc1ccc(N2CCCCC2)cc1)c1ccco1 | 26 | 38 | 36 | 84 | 21 | . | . | . | .
O=Nc1c(-c2c(O)[nH]c3cc(Br)ccc23)[nH]c2ccccc12 | 67* | 51* | 9 | 101 | 32 | 71* | 56* | 64* | . | tim23-1 confirm=57*
O=C(NC(=S)NNC(=O)c1ccccc1O)c1cccs1 | 59* | 53* | 0 | 79 | 51* | 78* | 70* | 56* | 47* | tim23-1 confirm=66*
COc1cccc(N2CCN(CC(=O)Nc3nc(C)c(C(=O)N(C)C)s3)CC2)c1 | 4 | 10 | 9 | 103 | -7 | . | . | . | .
CC1N(O)C(C)(C)C(c2ccccc2)=[N+]1[O-] (stereo unspecified) | -4 | -2 | 3 | 101 | -6 | . | . | . | .
COc1ccc2c(=O)c(-c3nc(C)cs3)coc2c1 | 77* | 52* | 43* | 85 | 64* | 54* | 68* | 66* | -39 | tim10-1 conf=33*;tim23-1 confirm=65*
SMILES | NALP3 yeast inh | tim23-1 inh | tim10-1 inh | CR mimetic SO | TIM10 inh | NALP3 confirm | Casp1 ASC ctr | NALP3 yeast rt | TIM10 conf | others
Nc1nc(-c2cc(-c3ccccc3)no2)cs1 | 56* | 80* | 26 | 88 | 51* | 75* | 64* | 61* | 58* | tim23-1 confirm=75*
CCS(=O)(=O)c1ncc(Cl)c(C(=O)Nc2ccc(C)cc2)n1 | 37 | 46 | -24 | 87 | -6 | . | . | . | .
CCN(CC)c1ccc(/C=C2\SC(=O)N(C(C)C)C2=O)o1 | 52* | 60* | 62* | 85 | 57* | 44 | 56* | 49 | 64* | tim10-1 conf=44*;tim23-1 confirm=74*
CCOC(=O)C1=C(COC(=O)[C@@H](NC(=O)c2cccc(C)c2)C(C)C)NC(=O)NC1C (stereo partly specified) | 1 | 5 | 0 | 116 | -2 | . | . | . | .
c1ccc(-c2ccc(-c3nc(-c4ccccn4)no3)cc2)cc1 | 53* | 54* | 46* | 93 | 29 | 50* | 47 | 37 | . | tim10-1 conf=49*;tim23-1 confirm=74*
COc1c(OC(C)=O)c(=O)n2c3ccccc3c3ccnc1c32 | 71* | 83* | 70* | 89 | 73* | 75* | 26 | 64* | 80* | tim10-1 conf=64*;tim23-1 confirm=67*
CC(Sc1ncccn1)C(=O)NNC(=O)c1cccc(Cl)c1 (stereo unspecified) | -1 | -4 | -14 | 103 | 10 | . | . | . | .
CCN(CC)S(=O)(=O)c1cccc(-c2nc3n(n2)Cc2ccccc2-3)c1 | -107 | 17 | 29 | 116 | 37 | 0 | . | . | .
CCCOc1ccc2c3c(c(=O)oc2c1)CCCC3 | 55* | 34 | -3 | 101 | -22 | 63* | 78* | 64* | .
COc1ccc(Cl)cc1NS(=O)(=O)c1ccc(OC)c(OC)c1 | 10 | 19 | 36 | 100 | -3 | . | . | . | .
